The results in this text go back to PubChem BioAssay.

A short description of assay [1]: small molecules captured by biotinylated probe aFSTL3 – biochemical, small-molecule microarray, fluorescence 635/667, stem cell growth factor project, primary screen (AID 1064).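 Note: measures binding of the biotinylated anti-FSTL3 antibody to printed compounds.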 To be noted: higher = more signal.
A short description of assay [2]: binders from COS7 lysate, DM2A8 probe, primary screen, torsin A project, cell lysate, small-molecule microarray, fluorescence 635/667 (AID 1065). The conditions noted are these: higher = more signal, COS7 lysate expressing mutant human TOR1A.
Assay [3] is described as follows: small molecules captured by biotinylated probe aFGF2 – biochemical, small-molecule microarray, fluorescence 635/667, stem cell growth factor project, primary screen (AID 1067).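 Note: measures binding of biotinylated aFGF2 protein to printed compounds on slides; z-score merges feature fluorescence and signal-to-noise across triplicate slides.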 To be noted: higher = more signal.
Assay [4] in a line: small molecules captured by biotinylated probe aFGF10 – biochemical, small-molecule microarray, fluorescence 635/667, stem cell growth factor project, primary screen (AID 1071).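 Note: score merges 667 nm spot intensity and signal to noise from triplicate slides.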 The conditions noted are these: higher = more signal.
For assay [5], the target named is Neurogenic locus notch homolog protein 2 (Homo sapiens) (UniProt Q04721). In words: small molecules binding Notch2 protein – biochemical, small-molecule microarray, 635 nm fluorescence, stem cell growth factors, primary screen (AID 1073). To be noted: higher = more signal.
Assay [6] deals with Pro-neuregulin-1, membrane-bound isoform (Homo sapiens) (UniProt Q02297). In words: small molecules binding neuregulin-1 protein – biochemical, small-molecule microarray, fluorescence 635/667, psychiatric disease protein project, primary screen (AID 1075).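 Note: score combines 667 nm spot fluorescence with signal to noise.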 The conditions noted are these: NRG1 binding, 635 nm fluorescence, higher = more signal.
In assay [7] the test system is Neuregulin-1 EGF-like domain. In words: small molecules binding NRG1 EGF domain – biochemical, small-molecule microarray, 635 nm fluorescence, primary screen (AID 1081).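 Note: binding of the protein to compounds printed on small-molecule microarray slides.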 The conditions noted are these: higher = more signal.
The nature of assay [8]: FRG1 expression reporter modulators in myotubes – cell-based, C2C12 myotubes, firefly/Renilla luciferase, luminescence, FRG1 inhibition for FSHD, primary screen (AID 1084). The conditions noted are these: FRG1 promoter luciferase, higher = more signal, called active from +8 up or from −8 down.
Assay [9] is described as follows: small molecules captured by biotinylated probe aFST – biochemical, small-molecule microarray, fluorescence 635/667, stem cell growth factor project, primary screen (AID 1086).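 Note: score merges 667 nm fluorescence with signal-to-noise of each printed compound spot.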 The conditions noted are these: higher = more signal.
The nature of assay [10]: binders of probe aHhip on microarray, primary screen, stem cell growth factor project, biochemical, small-molecule microarray, fluorescence 635/667 (AID 1087).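 Note: score merges spot fluorescence at 667nm with spot signal to noise ratio.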 The conditions noted are these: higher = more signal.
In assay [11] the test system is PRMT1 (protein arginine N-methyltransferase 1). As to the kind of experiment: small molecules binding arginine methyltransferase PRMT1 – biochemical, small-molecule microarray, 635 nm fluorescence, primary screen (AID 1088).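 Note: binding of Prmt1 protein to compounds spotted on small-molecule microarray slides.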 The conditions noted are these: higher = more signal.
Assay [12] can be described thus: growth effects on S. cerevisiae YJM789 – YJM789 clinical isolate, OD600, 24 h, basal, primary screen (AID 1089).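 Note: growth of clinical yeast isolate S. cerevisiae YJM 789 seeded 1000 cells per well; test concentration not given here.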 The conditions noted are these: higher = more signal, called active from +8 up or from −8 down.
A short description of assay [13]: S. pombe growth modifiers, basal conditions – strain 972, OD600, 24 h, no modulator, primary screen (AID 1090).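 Note: basal condition with compound alone and no growth modifier present; test concentration not given here.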 The conditions noted are these: S. pombe 972 growth, higher = more signal, called active from +8 up or from −8 down.
Assay [14] is described as follows: budding yeast growth modifiers under rapamycin – strain BY4716, OD600, 96 h, primary screen (AID 1091). Note: test concentration not given here. The conditions noted are these: S. cerevisiae BY4716 + rapamycin, higher = more signal, called active from +8 up or from −8 down.
Assay [15] addresses Torsin-1A-interacting protein 2 (Homo sapiens) (UniProt Q8NFQ8). In words: small molecules binding lysate-expressed LULL1 – cell lysate, human LULL1 lysate, 635/667 nm fluorescence, primary screen (AID 1092).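 Note: probe is lysate of COS7 cells overexpressing human LULL1; score merges per-feature 667 nm fluorescence with signal-to-noise.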 To be noted: small-molecule microarray, hLULL1 lysate binding, 635 nm fluorescence; higher = more signal.
Assay [16] can be described thus: optical density change of DRC41 E. coli – strain DRC41, OD650, 24 h, E. coli filamentation project, primary screen (AID 1093).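 Note: MC1000 strain lacking acrAB efflux and sulA so SOS filamentation is blocked; test concentration not given here.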 To be noted: E. coli DRC41 growth, higher = more signal, called active from +8 up or from −8 down.
A short description of assay [17]: probe aLefty2 binding to arrayed compounds – biochemical, biotinylated probe, 635/667 nm fluorescence, primary screen (AID 1094).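 Note: score merges spot fluorescence near 667 nm with spot signal-to-noise ratio.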 To be noted: small-molecule microarray, higher = more signal.
Assay [18] has as its system Noggin (protein binding on small-molecule microarray). In words: small molecules binding Noggin protein – biochemical, 635/667 nm fluorescence, primary screen (AID 1095).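 Note: score merges 667 nm feature fluorescence with signal to noise over triplicate slides.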 The conditions noted are these: 635 nm fluorescence, higher = more signal.
For assay [19], the target named is Neurogenic locus notch homolog protein 3 (Homo sapiens) (UniProt Q9UM47). In words: small molecules binding NOTCH3 protein – biochemical, 635/667 nm fluorescence, primary screen (AID 1096). To be noted: small-molecule microarray, 635 nm fluorescence, higher = more signal.
Assay [20] can be described thus: probe aEGFR binding to arrayed compounds – biochemical, biotinylated probe, 635/667 nm fluorescence, primary screen (AID 1097).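 Note: probe is a biotinylated anti-EGFR antibody binding compounds printed on slides; score combines fluorescence near 667 nm and signal to noise of each spot.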 The conditions noted are these: small-molecule microarray, higher = more signal.

Active and inactive are the calls of the source.

Neurogenic locus notch homolog protein 3 (Homo sapiens), sequence (Q9UM47 whole entry, looked up): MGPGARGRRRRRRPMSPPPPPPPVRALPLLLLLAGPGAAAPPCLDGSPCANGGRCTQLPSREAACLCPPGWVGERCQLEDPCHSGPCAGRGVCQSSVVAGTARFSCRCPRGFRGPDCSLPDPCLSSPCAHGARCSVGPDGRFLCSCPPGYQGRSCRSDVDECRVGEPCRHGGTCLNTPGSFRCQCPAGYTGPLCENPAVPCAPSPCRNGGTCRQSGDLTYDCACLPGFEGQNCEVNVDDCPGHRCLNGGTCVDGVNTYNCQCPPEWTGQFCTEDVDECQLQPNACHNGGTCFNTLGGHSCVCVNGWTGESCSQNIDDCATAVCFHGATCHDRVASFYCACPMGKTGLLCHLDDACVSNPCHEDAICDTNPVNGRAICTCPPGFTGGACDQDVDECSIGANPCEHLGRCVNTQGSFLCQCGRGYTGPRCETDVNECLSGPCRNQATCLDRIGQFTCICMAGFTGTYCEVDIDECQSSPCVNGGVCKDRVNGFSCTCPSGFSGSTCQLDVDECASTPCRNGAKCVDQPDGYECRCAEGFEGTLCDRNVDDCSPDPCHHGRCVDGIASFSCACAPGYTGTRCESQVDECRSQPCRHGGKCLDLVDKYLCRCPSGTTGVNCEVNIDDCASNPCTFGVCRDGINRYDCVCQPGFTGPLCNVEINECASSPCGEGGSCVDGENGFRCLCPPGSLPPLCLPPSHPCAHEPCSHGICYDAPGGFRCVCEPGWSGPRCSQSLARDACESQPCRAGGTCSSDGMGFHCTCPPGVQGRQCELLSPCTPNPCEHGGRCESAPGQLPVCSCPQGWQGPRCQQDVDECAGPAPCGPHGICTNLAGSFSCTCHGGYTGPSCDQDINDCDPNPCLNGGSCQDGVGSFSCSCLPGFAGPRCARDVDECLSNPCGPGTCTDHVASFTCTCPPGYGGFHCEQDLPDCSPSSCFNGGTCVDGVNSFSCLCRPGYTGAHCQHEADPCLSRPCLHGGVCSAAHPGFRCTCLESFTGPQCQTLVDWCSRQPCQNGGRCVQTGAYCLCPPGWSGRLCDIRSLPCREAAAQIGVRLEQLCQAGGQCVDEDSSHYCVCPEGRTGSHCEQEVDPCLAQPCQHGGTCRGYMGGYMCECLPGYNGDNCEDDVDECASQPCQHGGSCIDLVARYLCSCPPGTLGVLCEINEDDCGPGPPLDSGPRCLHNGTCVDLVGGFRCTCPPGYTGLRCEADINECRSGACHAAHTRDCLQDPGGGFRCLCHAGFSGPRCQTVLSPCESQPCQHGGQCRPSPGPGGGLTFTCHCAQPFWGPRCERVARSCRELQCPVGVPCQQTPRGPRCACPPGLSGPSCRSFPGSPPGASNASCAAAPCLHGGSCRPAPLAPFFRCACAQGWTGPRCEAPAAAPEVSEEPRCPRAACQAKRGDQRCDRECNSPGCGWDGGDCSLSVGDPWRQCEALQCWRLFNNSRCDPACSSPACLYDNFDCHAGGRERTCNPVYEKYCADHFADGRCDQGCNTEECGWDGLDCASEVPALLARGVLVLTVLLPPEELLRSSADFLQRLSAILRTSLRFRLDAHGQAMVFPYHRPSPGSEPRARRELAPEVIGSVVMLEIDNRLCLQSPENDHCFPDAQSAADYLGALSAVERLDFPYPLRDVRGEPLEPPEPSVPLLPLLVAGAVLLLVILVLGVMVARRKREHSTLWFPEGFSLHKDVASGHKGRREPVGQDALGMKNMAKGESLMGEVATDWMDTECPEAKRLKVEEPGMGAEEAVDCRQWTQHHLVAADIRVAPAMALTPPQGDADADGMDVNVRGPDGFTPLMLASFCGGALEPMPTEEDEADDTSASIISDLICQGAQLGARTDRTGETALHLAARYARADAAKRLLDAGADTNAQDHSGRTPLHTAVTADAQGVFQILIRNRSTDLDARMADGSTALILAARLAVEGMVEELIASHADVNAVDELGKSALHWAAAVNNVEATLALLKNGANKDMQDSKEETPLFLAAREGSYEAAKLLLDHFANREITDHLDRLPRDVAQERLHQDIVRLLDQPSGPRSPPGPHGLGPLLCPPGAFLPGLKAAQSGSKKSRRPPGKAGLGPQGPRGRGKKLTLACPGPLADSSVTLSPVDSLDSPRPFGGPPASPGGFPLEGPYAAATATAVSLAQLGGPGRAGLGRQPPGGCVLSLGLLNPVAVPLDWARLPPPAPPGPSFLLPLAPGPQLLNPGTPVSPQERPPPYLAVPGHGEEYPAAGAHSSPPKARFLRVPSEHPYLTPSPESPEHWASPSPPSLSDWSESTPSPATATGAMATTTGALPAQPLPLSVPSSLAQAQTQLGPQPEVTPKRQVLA
Torsin-1A-interacting protein 2 (Homo sapiens), sequence (Q8NFQ8 whole entry, looked up): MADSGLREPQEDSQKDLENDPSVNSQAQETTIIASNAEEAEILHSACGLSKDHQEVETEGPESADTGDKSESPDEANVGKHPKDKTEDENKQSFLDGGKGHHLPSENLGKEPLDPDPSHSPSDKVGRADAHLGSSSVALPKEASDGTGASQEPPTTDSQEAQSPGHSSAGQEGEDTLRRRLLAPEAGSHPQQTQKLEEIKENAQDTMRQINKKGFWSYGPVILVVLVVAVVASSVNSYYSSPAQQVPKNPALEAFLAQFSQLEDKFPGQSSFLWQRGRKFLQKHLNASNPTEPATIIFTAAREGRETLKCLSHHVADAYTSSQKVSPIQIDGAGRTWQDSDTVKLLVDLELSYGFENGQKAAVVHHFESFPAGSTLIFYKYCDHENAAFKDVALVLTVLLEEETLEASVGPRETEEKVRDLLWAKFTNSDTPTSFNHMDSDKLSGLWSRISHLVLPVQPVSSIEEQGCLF
Pro-neuregulin-1, membrane-bound isoform (Homo sapiens), sequence (Q02297 whole entry, looked up, the tested form may be a part, canonical isoform): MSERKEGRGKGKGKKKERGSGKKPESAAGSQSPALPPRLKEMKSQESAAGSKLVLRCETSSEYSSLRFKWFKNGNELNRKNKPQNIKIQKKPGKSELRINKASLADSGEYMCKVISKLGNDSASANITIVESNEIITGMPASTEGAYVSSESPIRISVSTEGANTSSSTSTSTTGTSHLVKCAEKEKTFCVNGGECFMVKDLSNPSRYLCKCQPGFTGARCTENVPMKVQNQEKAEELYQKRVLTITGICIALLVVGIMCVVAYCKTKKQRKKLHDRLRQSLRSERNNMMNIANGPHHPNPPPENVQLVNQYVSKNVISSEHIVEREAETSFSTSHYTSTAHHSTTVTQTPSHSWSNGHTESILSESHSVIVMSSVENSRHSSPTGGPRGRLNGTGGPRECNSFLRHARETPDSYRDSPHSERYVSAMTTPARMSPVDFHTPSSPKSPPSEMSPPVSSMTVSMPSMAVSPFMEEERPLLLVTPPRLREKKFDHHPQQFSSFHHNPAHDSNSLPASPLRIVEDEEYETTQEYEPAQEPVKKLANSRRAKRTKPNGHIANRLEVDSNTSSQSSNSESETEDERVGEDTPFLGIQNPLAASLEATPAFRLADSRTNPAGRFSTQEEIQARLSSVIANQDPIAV

Regarding `CCCCCN1CC=CC23O[C@@H]4/C=C\CCCOC(=O)C4[C@H]2C(=O)N(CCCO)[C@@H]3C1=O` (stereo not given in full), the composite z-score is -0.181 in assay [1]; 1.14 in assay [2]; -0.156 in assay [3]; 0.116 in assay [4]; -0.573 in assay [5]; 0.753 in assay [6]. Further, the composite z-score is 1.47 in assay [7]; -0.533 in assay [9]; -0.11 in assay [10]; 0.83 in [11]; 3.58 in assay [15]; -0.135 in assay [17]. Also, the composite z-score in [18] was -0.103; in assay [19] it was 0.165; in [20] it was -0.186. The z-score in assay [8] was -0.16 (inactive); in assay [12], -1.03 (inactive); in [13] it was -0.81 (inactive); in assay [14], -1.67 (inactive); in assay [16], 2.35 (inactive).
Take `O=C1OCCC/C=C\[C@H]2OC34C=CCN(CCN5CCOCC5)C(=O)[C@H]3N(CCCO)C(=O)[C@@H]4C12` (stereo not given in full): the composite z-score was -0.0893 in assay [1]; 0.95 in [2]; -0.168 in assay [3]; -1.07 in assay [4]; -0.793 in assay [5]; 1.47 in [6]. Moreover, the composite z-score was 0.993 in assay [7]; -0.209 in assay [9]; -0.216 in assay [10]; -0.622 in assay [11]; 3.54 in assay [15]; -0.381 in assay [17]. For the same molecule, the composite z-score in assay [18] was -0.813; in assay [19], -0.93; in [20] it was -0.199. Moreover, the z-score in assay [8] was 0.562 (inactive); in assay [12], -1.35 (inactive); in [13], -0.632 (inactive); in assay [14] it was -0.595 (inactive); in assay [16] it was -0.44 (inactive).
`Cc1ccc(C(C)CC(O)C2C=CC3C(=O)N(c4ccccc4)C(=O)C3N2Nc2ccc([N+](=O)[O-])cc2)o1` (stereo not given): the composite z-score was -0.0729 in assay [1]; 0.123 in assay [2]; 0.0757 in assay [3]; 0.513 in assay [4]; 1.51 in assay [5]; 1.69 in assay [6]. Moreover, the composite z-score in assay [7] stood at 1.2; in assay [9], 1.51; in assay [10] it was 0.0373; in assay [11] it was 1.55; in [15] it was 3.1; in assay [17], 0.157. For the same molecule, the figures for the composite z-score in [18], in [19] and in assay [20] were 0.181, 1.1 and 0.0807, respectively. In addition, the z-score in assay [8] is 0.296 (inactive); in assay [12], 0.0574 (inactive); in assay [13] it was 0.593 (inactive); in [14] it was 1.31 (inactive); in assay [16] it was -0.468 (inactive).
As for `CC(C)(C)OC(=O)CC[C@]1(C(=O)O)N=C(c2ccc(OCCCO)cc2)O[C@H]1c1ccccc1N=[N+]=[N-]`, the composite z-score was found to be 1.1 in [1]; 0.236 in [2]; 0.441 in assay [3]; 0.448 in assay [4]; 0.984 in assay [5]; 1.35 in assay [6]. Further, the composite z-score stood at 1.14 in assay [7]; 2.04 in assay [9]; 1.24 in [10]; 0.938 in assay [11]; 3 in assay [15]; 1.1 in assay [17]. Also, the composite z-score turned out to be 0.189 in assay [18], 0.41 in assay [19] and 0.285 in assay [20]. Moreover, the z-score was 5.5 (inactive) in assay [8]; 0.0071 (inactive) in assay [12]; 0.179 (inactive) in assay [13]; -0.668 (inactive) in [14]; -0.0096 (inactive) in [16].
For `COCCCNC(=O)[C@@]1(Cc2ccccc2N=[N+]=[N-])N=C(c2ccc(OCCCO)cc2)O[C@H]1c1ccccc1N=[N+]=[N-]`, the composite z-score in [1] was 0.622; in [2] it was 0.81; in assay [3], -0.252; in assay [4], 0.436; in [5] it was 1.37; in [6], 1.52. The composite z-score is 0.831 in assay [7]; 1.36 in assay [9]; -0.26 in assay [10]; 1.56 in assay [11]; 3.27 in [15]; 0.23 in assay [17]. In addition, the composite z-score worked out at 0.0556 in assay [18], 1.1 in [19] and 0.0507 in assay [20]. Further, the z-score in assay [8] was -0.702 (inactive); in [12] it was 0.253 (inactive); in [13], -0.143 (inactive); in assay [14], 2.01 (inactive); in [16], -0.27 (inactive).
